LASV entry inh = blocks Lassa virus binding to or entry into cells. 300,000 tested, 1.2% active. Potency, µM (doses to about 37.9 µM), most hits filed as inhibitors. Lassa virus pseudotype entry inhibition, cell reporter; calls by dose curve; tested in HEK293 cells; note: nearly all actives have a fitted effect of over 50% in size
HCV inh = HCV inhibition; Huh7.5.1 HCVcc-Cre infection, luciferase reporter, 44 h; Potency, µM (titrated, usually from 41.8 µM), actives largely listed as inhibitors; 340,000 tested, 3.4% active; AID 651820; active = well fitted inhibition curve with a large enough effect; inconclusive = small, poorly fitted or top-dose-only effect, or another doubt; inactive = no such curve, though single readings can be large or run the other way
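Infectious HCVcc-Cre (~0.5 moi) was added to cells just after compound, with cells seeded 4 h earlier at 1,000 per well. Luciferase activity after 44 h culture reported infection; substrate was incubated 15 min at room temperature before reading.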
Marburg entry inh = inhibitors of Marburg virus binding or cell entry; Marburg virus pseudotyped entry inhibition, cell reporter; Potency, µM (series often up to 37.8 µM), hits mostly inhibitors; 300,000 tested, 1.8% active; AID 540276; calls by dose curve; tested in HEK293 cells
HCMV antiviral = human cytomegalovirus inhibition | HFF cells, HCMV-luciferase reporter, 72 h; hits give low values | activity change, negative = inhibition, % at 57.5 µM | 410,000 tested, 4.5% active | AID 1259415; in the data active = activity change below about -60%; inconclusive = no clear call, values can overlap the other calls; inactive = above about -39%
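Human foreskin fibroblasts infected with luciferase-reporter HCMV at MOI 1 PFU/cell, compounds at two doses. Luciferase measured 72 h post infection; normalized to buffer-only basal and Salinomycin (10uM) controls.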
Vaccinia Venus = vaccinia inhibition (Venus reporter); Vaccinia virus Venus reporter expression, fluorescence; Potency, µM (titrated, usually from 36.5 µM), actives largely listed as inhibitors; 330,000 tested, 0.46% active; AID 720580; calls by dose curve; tested in A549 cells; note: nearly all actives have a fitted effect of over 30% in size
VACV mCherry inh = inhibitors of vaccinia virus infection (mCherry reporter signal); Vaccinia virus mCherry reporter infection, fluorescence; Potency, µM (doses to about 36.5 µM), hits mostly inhibitors; 310,000 tested, 0.63% active; AID 720579; calls by dose curve; tested in A549 cells; note: nearly all actives have a fitted effect of over 35% in size
Hits are given with their value; n = inactive; u = inconclusive; x = no result given; [ ] = remark or other dose. Hits are enriched below; roughly 7.8% of the tested compounds scored in any of these assays.

SMILES | LASV entry inh | HCV inh | Marburg entry inh | HCMV antiviral | Vaccinia Venus | VACV mCherry inh
CC(C)N(Cc1nc(-c2ccccc2)no1)C(=O)c1ccc([N+](=O)[O-])cc1 | x | 22µM | x | n | n | n
COC(=O)C1=C(c2ccc(-c3ccccc3)c(F)c2)C[C@@H]2CC[C@H]1N2C(=O)NC(C)C | x | u | x | n | u | u
CCOc1ccc(NC(=O)Nc2nc(SCC)ns2)cc1 | u | u | u | -61 | n | n
CC(c1ccccc1)n1c(-c2ccccc2)n[nH]c1=S (stereo not drawn) | x | x | x | x | n | n
COc1ccc(OC)c(S(=O)(=O)N(C)CC(=O)N2CCN(c3ccc(F)cc3)CC2)c1 | n | n | n | n | n | u
Cc1cc(-n2c(C)cc(C(=O)CSc3ncnc4ccccc34)c2C)no1 | u | 2.82µM | 9.2µM | -78.3 | x | x
Cc1ccc(S(=O)(=O)CC(CN2CCOCC2)N2CCOCC2)cc1 (stereo not drawn) | n | n | u | n | n | n
CCN(CC)C(=O)CSc1nc2cc3c(cc2c(=O)n1CCCCCC(=O)NCCc1ccc(OC)c(OC)c1)OCO3 | n | x | x | -83 | n | n
Cc1cc(C)cc(-n2ccnc2SCC(=O)Nc2nc3ccc(C)cc3s2)c1 | n | x | x | n | n | n
CC1=C(C)C(=O)C(N2CCOCC2)=CC1=O | x | n | n | -68.4 | x | x
C/C(=N\NC(=O)c1nnn(-c2nonc2N)c1CN(C)c1ccccc1)c1ccccc1O | u | u | 8.9µM | -100 | u | u
O=[N+]([O-])c1ccc(N2CCOCC2)cc1SCc1ccco1 | n | 11µM | u | n | n | n
COC1=CC2C(=O)C(C1=O)[C@H](c1ccccc1)[C@H]2C (stereo partly drawn) | x | x | n | x | x | x
CCN(CC)c1ccc2c(C)c(Cl)c(=O)oc2c1 | u | n | u | n | n | n
O=C(CCN1CCCCC1)Nc1ccc(Br)cc1C(=O)c1ccccc1 | n | u | 12.6µM | u | n | n
Cc1ccc(CNc2ncnc3c2c(-c2ccccc2)cn3-c2cccc(Cl)c2)cc1 | n | x | x | n | n | n
C/C(=N\N1CCN(Cc2ccc(Cl)cc2)CC1)c1ccc([N+](=O)[O-])cc1 | n | 11.2µM | u | n | n | n
CC(=O)c1c(C)oc2ccc(N(C(C)=O)S(=O)(=O)c3cccc4cccnc34)cc12 | u | u | u | -79 | u | u
COc1ccccc1C(=O)N(Cc1nc(-c2ccc(Cl)cc2)no1)C(C)C | x | 11µM | x | n | n | n
Cc1nc2cccnc2n1C1CCN(S(=O)(=O)N(C)C)CC1 | n | x | x | n | n | n
S=C(NCC1CCCO1)N1CCN(Cc2ccccc2)CC1 (stereo not drawn) | n | n | n | n | n | n
Cc1nc(NC(=O)c2ccccc2)sc1-c1csc(NCCc2ccccc2)n1 | n | 10µM | u | u | x | x
CN(C)c1ccc(CNC(=O)CCn2c(=O)c3cccn3c3ccc(F)cc32)cc1 | n | x | x | u | n | n
COc1ccc(-c2nc(N=Nc3ccc(O)cc3)n[nH]2)cc1 | n | n | n | n | n | n
COc1cc(C)c2occ(/C(C)=N\O)c2c1 | n | 8.91µM | n | n | x | x
SMILES | LASV entry inh | HCV inh | Marburg entry inh | HCMV antiviral | Vaccinia Venus | VACV mCherry inh
NS(=O)(=O)c1ccc(NC(=S)NCc2ccccc2)cc1 | n | n | n | n | n | n
CCOC(=O)/C(=N\O)C1=NC(C)(C)Cc2ccccc21 | n | n | u | n | n | n
Cc1c(Cl)cccc1NC(=S)NCCc1ccc(S(N)(=O)=O)cc1 | n | n | u | -79.5 | n | n
Cc1cc(C)c2cc(C#N)c(N3CCCN(C(=S)NCCCN(C)C)CC3)nc2c1 | n | 11.2µM | u | n | n | n
Cc1cc(C)c2c(CC(=O)Nc3nnc(C(C)C)s3)coc2c1 | n | x | u | u | u | n
COc1ccc(/C=N/NC(=O)c2ccc(Br)cc2)c(OC)c1 | n | n | n | u | n | n
